Laboratory results as given in the supplement of paper PMC11732987, “Enantioselective OTUD7B fragment discovery through chemoproteomics screening and high-throughput optimisation” (Communications Chemistry, 2025).

Key:
Assay in all cases: log2 ratio of Biotin-Ahx-Ub-VS probe labelling (fragment/DMSO); higher = less target engagement (more negative = stronger competition), active = hit call of the paper (q ≤ 0.05, log2 ratio ≤ -1)
Conditions in all cases: compound concentration: 200 uM; treatment time: 3 h
USP19 = target: T1, USP19 (UniProt O94966)
T1 sequence (whole entry): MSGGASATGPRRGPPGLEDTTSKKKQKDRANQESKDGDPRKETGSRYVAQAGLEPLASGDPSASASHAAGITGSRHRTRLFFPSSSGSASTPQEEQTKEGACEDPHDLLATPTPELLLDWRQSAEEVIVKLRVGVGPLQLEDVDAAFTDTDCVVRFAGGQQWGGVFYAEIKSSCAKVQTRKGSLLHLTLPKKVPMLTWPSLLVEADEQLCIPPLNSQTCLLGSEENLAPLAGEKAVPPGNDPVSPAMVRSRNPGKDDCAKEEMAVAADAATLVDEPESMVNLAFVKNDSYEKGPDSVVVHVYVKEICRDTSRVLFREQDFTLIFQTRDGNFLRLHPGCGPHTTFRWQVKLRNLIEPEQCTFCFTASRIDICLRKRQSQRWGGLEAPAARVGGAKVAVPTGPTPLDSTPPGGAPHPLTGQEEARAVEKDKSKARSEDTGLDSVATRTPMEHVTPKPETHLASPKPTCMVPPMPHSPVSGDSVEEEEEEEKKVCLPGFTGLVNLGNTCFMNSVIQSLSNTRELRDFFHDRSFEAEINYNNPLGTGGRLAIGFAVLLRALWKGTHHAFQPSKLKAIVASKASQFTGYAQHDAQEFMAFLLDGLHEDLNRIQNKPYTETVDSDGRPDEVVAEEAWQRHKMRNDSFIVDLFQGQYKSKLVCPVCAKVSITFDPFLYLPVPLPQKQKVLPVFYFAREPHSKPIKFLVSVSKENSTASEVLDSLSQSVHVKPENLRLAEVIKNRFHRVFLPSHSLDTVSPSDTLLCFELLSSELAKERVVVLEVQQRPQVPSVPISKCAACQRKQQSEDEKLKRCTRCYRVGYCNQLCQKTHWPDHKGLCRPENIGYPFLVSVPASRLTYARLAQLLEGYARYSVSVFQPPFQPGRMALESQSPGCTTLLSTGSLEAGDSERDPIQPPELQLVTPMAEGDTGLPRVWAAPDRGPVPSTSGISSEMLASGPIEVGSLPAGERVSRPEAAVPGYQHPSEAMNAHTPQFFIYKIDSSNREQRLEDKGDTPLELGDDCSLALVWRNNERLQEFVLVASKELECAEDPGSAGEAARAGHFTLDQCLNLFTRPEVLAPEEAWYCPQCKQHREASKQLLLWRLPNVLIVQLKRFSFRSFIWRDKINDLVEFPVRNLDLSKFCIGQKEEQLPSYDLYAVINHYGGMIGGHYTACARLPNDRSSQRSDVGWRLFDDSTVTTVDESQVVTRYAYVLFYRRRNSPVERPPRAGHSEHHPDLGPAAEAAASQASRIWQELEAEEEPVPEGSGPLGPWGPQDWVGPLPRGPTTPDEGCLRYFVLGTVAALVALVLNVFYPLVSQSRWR
Procedure, shortened: (§1)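 HEK293T lysate in Tris/CHAPS/IGEPAL buffer with protease inhibitors (495 µg per sample) was given fragment at 200 µM or vehicle for 3 h, in triplicate. It then received Biotin-Ahx-Ub-VS at 0.5 µM final for 1 h. Labelled DUBs were NeutrAvidin-enriched, digested with LysC and trypsin, and run by diaPASEF LC-MS/MS. Values are average log2 fragment/vehicle ratios by unpaired t-test on global-median-normalised Spectronaut quantities of proteins with ≥2 unique peptides.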

USP22 = target: T2, USP22 (UniProt Q9UPT9)
T2 sequence (whole entry): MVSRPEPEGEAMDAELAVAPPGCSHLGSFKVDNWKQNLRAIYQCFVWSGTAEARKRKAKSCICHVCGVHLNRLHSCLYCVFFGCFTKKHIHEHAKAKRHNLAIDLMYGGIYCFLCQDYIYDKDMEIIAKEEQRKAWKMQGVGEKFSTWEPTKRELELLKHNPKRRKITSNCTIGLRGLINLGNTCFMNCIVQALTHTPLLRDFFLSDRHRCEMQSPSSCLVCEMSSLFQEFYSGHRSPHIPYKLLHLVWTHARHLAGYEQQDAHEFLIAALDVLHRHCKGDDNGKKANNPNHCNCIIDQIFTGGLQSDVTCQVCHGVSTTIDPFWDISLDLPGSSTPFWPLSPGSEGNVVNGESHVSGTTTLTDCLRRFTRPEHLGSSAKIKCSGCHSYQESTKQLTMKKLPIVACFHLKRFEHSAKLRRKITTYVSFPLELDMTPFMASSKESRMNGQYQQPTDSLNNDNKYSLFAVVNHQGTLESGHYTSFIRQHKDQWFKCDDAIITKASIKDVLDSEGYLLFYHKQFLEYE
Procedure, shortened: as §1

USP24 = USP24 (UniProt Q9UPU5)
Chain of USP24 (Q9UPU5 whole entry): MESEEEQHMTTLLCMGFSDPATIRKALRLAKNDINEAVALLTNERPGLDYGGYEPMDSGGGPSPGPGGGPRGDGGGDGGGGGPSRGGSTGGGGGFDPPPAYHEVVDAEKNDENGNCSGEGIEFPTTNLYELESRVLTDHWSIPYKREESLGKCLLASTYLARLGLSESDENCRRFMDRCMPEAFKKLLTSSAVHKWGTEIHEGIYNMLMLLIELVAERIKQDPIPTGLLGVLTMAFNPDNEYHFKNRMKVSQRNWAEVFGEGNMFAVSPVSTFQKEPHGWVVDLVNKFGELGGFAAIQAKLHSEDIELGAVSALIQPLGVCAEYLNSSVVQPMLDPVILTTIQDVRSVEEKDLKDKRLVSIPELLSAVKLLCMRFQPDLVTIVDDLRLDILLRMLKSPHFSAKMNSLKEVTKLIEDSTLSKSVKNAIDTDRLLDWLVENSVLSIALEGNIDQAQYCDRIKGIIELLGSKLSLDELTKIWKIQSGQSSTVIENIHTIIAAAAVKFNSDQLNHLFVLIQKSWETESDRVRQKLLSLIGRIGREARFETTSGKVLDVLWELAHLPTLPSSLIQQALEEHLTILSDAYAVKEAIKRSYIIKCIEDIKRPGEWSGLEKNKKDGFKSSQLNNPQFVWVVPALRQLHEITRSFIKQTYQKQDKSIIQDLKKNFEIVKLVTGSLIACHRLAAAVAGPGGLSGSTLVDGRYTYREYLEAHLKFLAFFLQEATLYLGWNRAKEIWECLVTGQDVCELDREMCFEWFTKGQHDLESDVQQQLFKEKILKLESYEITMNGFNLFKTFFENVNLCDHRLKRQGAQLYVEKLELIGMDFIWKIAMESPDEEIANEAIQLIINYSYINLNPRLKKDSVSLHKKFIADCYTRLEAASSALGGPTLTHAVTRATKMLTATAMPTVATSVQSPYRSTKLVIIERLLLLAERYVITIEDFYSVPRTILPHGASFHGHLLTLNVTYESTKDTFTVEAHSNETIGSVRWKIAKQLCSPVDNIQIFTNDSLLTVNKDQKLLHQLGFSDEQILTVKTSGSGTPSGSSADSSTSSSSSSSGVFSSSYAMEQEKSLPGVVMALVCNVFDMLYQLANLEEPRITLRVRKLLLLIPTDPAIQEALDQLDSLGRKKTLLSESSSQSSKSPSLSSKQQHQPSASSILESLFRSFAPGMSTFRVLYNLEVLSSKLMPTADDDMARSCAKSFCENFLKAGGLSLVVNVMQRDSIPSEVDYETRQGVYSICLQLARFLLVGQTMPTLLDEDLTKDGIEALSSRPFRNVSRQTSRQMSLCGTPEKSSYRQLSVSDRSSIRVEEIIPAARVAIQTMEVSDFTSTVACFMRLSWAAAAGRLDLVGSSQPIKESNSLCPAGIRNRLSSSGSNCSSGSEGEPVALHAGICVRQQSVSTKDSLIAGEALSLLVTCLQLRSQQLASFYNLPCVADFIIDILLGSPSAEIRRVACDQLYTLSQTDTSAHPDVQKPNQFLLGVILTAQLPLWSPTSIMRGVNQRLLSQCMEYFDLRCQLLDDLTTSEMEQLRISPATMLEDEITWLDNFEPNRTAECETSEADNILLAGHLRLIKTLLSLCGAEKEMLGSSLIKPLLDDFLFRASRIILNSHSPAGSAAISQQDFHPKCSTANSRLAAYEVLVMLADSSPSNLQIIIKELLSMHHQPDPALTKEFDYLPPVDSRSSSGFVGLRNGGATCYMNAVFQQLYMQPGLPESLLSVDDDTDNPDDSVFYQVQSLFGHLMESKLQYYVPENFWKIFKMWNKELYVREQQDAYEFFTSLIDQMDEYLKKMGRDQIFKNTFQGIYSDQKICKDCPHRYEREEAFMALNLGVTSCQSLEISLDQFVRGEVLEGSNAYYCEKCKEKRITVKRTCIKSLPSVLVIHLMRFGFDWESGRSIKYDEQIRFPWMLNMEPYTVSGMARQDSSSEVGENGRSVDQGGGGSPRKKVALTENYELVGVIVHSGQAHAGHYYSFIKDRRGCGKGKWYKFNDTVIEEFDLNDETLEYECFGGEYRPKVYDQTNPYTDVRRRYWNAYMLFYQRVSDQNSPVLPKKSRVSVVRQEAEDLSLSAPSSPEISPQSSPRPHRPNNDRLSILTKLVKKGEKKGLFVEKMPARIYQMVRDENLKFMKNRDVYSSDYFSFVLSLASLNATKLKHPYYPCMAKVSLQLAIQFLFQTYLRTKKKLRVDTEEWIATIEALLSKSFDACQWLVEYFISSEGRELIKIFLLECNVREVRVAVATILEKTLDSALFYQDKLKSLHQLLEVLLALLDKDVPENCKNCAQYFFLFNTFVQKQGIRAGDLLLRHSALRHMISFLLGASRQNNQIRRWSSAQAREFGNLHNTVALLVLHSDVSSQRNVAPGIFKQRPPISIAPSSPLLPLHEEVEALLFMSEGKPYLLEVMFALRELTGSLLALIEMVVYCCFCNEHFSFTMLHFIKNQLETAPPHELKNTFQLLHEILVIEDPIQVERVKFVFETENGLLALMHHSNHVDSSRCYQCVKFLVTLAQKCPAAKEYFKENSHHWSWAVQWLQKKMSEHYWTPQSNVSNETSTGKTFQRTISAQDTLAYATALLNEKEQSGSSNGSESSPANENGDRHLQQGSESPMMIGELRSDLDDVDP
Procedure, shortened: as §1

USP25 = target: T3, USP25 (UniProt Q9UHP3)
T3 sequence (whole entry): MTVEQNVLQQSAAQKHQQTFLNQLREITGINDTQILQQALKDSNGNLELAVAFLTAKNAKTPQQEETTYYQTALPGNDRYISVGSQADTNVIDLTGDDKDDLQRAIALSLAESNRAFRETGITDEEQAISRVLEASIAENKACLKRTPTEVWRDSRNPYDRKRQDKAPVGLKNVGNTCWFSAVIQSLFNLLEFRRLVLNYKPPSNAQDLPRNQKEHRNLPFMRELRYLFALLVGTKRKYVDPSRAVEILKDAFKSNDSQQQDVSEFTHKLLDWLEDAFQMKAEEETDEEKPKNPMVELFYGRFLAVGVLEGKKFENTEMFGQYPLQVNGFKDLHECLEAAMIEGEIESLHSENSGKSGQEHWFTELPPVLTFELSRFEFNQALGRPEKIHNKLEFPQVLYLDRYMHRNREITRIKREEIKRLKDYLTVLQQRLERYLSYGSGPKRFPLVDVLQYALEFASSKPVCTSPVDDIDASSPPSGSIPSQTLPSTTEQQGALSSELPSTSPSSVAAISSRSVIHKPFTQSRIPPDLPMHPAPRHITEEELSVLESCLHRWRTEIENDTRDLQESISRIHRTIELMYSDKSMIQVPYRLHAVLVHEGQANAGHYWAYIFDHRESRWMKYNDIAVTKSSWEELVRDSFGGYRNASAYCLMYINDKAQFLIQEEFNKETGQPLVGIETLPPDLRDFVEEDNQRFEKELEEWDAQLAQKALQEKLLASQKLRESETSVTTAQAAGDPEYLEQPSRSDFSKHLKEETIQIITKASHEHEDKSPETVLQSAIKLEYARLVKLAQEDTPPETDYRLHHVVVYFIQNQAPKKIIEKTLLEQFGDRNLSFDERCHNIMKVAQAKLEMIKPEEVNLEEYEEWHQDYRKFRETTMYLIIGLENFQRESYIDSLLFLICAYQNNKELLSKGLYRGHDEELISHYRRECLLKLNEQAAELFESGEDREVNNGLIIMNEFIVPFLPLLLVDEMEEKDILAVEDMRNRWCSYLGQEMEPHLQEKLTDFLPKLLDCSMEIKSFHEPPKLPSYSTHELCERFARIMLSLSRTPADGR
Procedure, shortened: as §1

USP28 = target: T4, USP28 (UniProt Q96RU2)
T4 sequence (whole entry): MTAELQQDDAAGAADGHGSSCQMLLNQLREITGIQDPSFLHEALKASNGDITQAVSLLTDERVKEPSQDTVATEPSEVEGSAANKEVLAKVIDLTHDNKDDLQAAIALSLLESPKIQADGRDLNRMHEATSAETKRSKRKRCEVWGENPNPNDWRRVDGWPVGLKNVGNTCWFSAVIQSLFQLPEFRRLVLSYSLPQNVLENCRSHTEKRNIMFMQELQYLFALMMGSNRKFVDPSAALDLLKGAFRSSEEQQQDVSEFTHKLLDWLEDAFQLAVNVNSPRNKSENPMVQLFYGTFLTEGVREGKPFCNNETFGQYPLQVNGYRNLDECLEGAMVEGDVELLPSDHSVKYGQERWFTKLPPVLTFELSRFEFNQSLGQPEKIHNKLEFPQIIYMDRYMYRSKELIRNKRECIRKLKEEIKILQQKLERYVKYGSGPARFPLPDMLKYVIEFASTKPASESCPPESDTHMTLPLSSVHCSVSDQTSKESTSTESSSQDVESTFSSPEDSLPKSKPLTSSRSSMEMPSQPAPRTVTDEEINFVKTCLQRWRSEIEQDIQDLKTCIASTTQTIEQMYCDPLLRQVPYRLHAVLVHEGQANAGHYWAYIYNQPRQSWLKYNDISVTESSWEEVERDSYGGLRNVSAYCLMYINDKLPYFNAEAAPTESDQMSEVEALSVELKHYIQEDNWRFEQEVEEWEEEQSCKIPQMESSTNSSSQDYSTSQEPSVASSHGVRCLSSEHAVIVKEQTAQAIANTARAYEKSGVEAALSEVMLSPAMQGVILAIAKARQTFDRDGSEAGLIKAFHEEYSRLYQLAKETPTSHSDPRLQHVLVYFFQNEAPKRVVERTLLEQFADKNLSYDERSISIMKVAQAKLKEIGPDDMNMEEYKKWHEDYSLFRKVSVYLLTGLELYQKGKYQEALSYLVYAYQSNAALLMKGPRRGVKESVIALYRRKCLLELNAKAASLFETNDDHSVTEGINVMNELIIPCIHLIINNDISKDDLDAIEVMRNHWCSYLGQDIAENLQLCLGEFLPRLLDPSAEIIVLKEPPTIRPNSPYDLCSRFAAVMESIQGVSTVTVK
Procedure, shortened: as §1

Measured: log2 ratio of Biotin-Ahx-Ub-VS probe labelling

Cc1cccc(N(CCC#N)C(=O)CCl)c1C
inactive: USP19 0.16 | USP22 -0.11 | USP24 -0.0767 | USP25 0.00615 | USP28 -0.253
